The list is not random: actives were taken first. Their share in the collection is about 1.6%.
KCNQ2 inh – KCNQ2 (rat) channel inhibition; CHO-K1 KCNQ2, FluxOR thallium flux, 20 min; stronger effect = lower value; AID 2156; B-score at 10 µM; hit rate 1.1% among 310,000; O88943;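 active means fluorescence ratio B-score at most minus 3 library SDs, with starting brightness B-score within 2 library SDs, cut at about -5.5 in these data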
Target sequence (O88943 whole entry, looked up): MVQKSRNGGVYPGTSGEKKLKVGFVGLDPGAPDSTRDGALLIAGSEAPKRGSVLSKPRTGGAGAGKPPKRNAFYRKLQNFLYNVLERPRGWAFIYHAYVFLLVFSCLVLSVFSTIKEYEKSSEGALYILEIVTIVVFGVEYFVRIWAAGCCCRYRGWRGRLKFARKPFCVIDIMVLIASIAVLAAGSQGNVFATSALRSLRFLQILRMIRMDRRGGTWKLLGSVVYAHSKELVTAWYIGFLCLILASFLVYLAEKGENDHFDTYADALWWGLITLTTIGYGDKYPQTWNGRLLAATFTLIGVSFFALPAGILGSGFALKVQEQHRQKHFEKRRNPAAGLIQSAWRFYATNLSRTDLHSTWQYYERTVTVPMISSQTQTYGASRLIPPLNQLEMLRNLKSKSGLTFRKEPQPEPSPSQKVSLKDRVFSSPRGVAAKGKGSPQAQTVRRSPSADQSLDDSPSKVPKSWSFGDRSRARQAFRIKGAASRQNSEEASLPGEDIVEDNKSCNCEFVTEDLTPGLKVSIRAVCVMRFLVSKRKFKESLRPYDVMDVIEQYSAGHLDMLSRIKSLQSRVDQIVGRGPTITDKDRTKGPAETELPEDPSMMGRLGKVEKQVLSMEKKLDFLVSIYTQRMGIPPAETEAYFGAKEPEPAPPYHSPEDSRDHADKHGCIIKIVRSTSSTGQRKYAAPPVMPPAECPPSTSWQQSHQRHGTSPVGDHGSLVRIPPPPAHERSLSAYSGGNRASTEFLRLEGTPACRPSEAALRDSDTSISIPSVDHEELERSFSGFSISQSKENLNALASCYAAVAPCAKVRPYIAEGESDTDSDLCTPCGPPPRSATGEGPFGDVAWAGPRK
KCNQ2 pot – enhances the rat KCNQ2 potassium channel. O88943. B-score at 10 µM. hit rate 0.54% among 310,000. CHO-K1 KCNQ2, FluxOR thallium flux fluorescence; stronger effect = higher value;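 active means fluorescence ratio B-score at least 3 SD of library B-scores, with initial fluorescence B-score within 3 of them, cut at about 5.3 in these data; same plate scores as AID 2156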;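 further: B-score of peak minus minimum over baseline fluorescence ratio after K+ and Tl+ stimulus; positive B-score means potentiation of KCNQ2 with more thallium influx and brighter signal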
An asterisk follows results filed as active; i = inactive; . = no result given.

SMILES	KCNQ2 inh	KCNQ2 pot
CCc1ccccc1NC(=O)CNC1CCCCC1	i	.
CCCCNC(=O)c1c(N)n(CCCOC)c2nc3ccccc3nc12	-8.49*	-8.49
CC(NS(C)(=O)=O)c1nnc2n1-c1ccc(Br)cc1C(c1ccccc1Cl)=NC2 (stereo not given)	i	0.83
Cc1ccccc1CCNCc1cc2cccc(C)c2[nH]c1=O	i	0.38
Cc1cccc(OP(=O)(Oc2ccccc2)OC(c2ccccc2)C(F)(F)F)c1 (stereo not given)	-6.49*	-6.49
O=C(Cn1ncc2c3ccccc3n(Cc3ccc(F)cc3)c2c1=O)N1CCC2(CC1)OCCO2	i	19.4*
O=C(COc1ccc(Br)cc1)N1CCN(C2CCCC2)CC1	i	.
Oc1cc(Cl)ccc1Oc1ccc(Cl)cc1Cl	i	.
Cc1cc(O)c2c(c1)OC(C)(C)C1=C2CC(C)CC1 (stereo not given)	-7.33*	-7.33
CCCCn1c(O)c(C(C)=NCCc2ccccc2)c(=O)[nH]c1=O	i	0.51
O=C(O)C1Cc2ccccc2N2CCCC12 (stereo not given)	i	0.75
COC(=O)C1=C(c2cccc(OC)c2OC)C[C@@H]2CC[C@H]1N2C(=O)NCc1cccc2ccccc12	-6.83*	-6.83
CCN1C(=O)/C(=C/c2ccc(N(CC)CC)cc2OC)C(=O)NC1=S	i	.
N=c1sccn1Cc1ccc(Cl)cc1Cl	i	1.67
O=C([O-])c1ccc(-[n+]2c(-c3ccccc3)cc(-c3ccccc3)cc2-c2ccccc2)cc1	i	.
O=C1NC(=O)[C@]2(Cc3ccccc3N3CCN(c4ccccc4)CC32)C(=O)N1c1ccccc1 (stereo not given in full)	-6.06*	-6.06
O=C1Nc2cc(C(=O)N3CCC4(CC3)OCCO4)ccc2NC1CSCc1cccc(F)c1 (stereo not given)	i	.
COc1ccc(OC)c(NP(=O)(Oc2ccc(Cl)cc2)Oc2ccc(Cl)cc2)c1	-6.14*	-6.14
CCc1c(C)nc(N)nc1N1N=C1SCC(=O)OC	i	9.62*
O=C(O)c1ccc(-[n+]2c(-c3ccccc3)cc(-c3ccccc3)cc2-c2ccccc2)cc1	i	1.95
CN1C(=O)N(C)C(=O)C2(Cc3cc([N+](=O)[O-])ccc3N(C)C2)C1=O	i	0.75
CCCCCCC(Cl)(Cn1ccnc1)c1ccccc1 (stereo not given)	i	.
O=C(CCN1CCCCC1)Nc1ccc(Cl)cc1C(=O)c1ccccc1	-5.64*	-5.64
COc1ccc(C2SCC(=O)Nc3c2c(C)nn3-c2ccccc2)cc1 (stereo not given)	i	0.6
CCNC(=S)N1CCn2cccc2C1c1cccnc1 (stereo not given)	i	1.33
SMILES	KCNQ2 inh	KCNQ2 pot
COc1ccc(OC)c(NP(=O)(Oc2ccccc2)Oc2ccccc2)c1	i	0.02
O=C(COc1ccc(Br)cc1)N1CCN(Cc2c[nH]c3ccccc23)CC1	-5.82*	-5.82
CCCC1(CCC)C(=O)NC(=Nc2ccccc2)NC1=O	i	1.27
Cc1cc(O)c2c3c(c(=O)oc2c1)CCC(C)C3 (stereo not given)	i	.
COC(=O)[C@@H](N)CCCN=C(N)N[N+](=O)[O-]	-6.4*	-6.4
CC(=O)Nc1ccccc1C(=O)OCc1cccc(F)c1	i	.
Cc1ccc(C)c(NP(=O)(Oc2ccccc2)Oc2ccccc2)c1	i	0.73
Cc1cccc(N=Nc2ccc(N(C)C)cc2)c1	i	.
CCCc1nc2ccc(Br)cc2c(=O)n1-c1ccc([N+](=O)[O-])c(C(F)(F)F)c1	-6.04*	-6.04
Cc1c(OC(=O)N(C)C)ccc2c1O/C(=C\c1ccco1)C2=O	i	.
C1CC2NCCC3NCCC(N1)N32 (stereo not given)	i	1.1
C[C@H](NC(=O)CCC(=O)N1C[C@H]2C[C@H](C1)c1cccc(=O)n1C2)c1ccccc1	i	1.89
Cc1c2cnn(CC(=O)N3CCC4(CC3)OCCO4)c(=O)c2c(C)n1Cc1ccccc1	i	.
O=P(Nc1ccccc1)(Oc1ccccc1)Oc1ccccc1	i	0.72
O=C(COc1ccc(Cl)cc1)NCCc1cnc[nH]1	i	1.07
COc1cccc(NP(=O)(Oc2ccc(Cl)cc2)Oc2ccc(Cl)cc2)c1	i	.
COc1cc(OC)c2c(c1)O[C@@H](c1ccc(OC)c(OC)c1)[C@H](O)C2	i	0.19
COc1cc(/C=C2/C(=O)NC(=O)N(c3ccccc3)C2=O)ccc1O	i	0.42
COc1cc2c(cc1/C=C/[N+](=O)[O-])OCO2	-7.82*	-7.82
CCOc1cc2c(cc1OCC)-n1cccc1C(c1cc(OC)ccc1F)NC2 (stereo not given)	i	.
CCOC(=O)c1c(/N=C/C2C(=O)NC(=O)NC2=O)sc2c1CCC2	i	0.38
Cc1onc(-c2c(Cl)cccc2Cl)c1C(=O)Nc1ccc2c(C(F)(F)F)cc(=O)oc2c1	i	.
O=C(Nc1ccc(F)cc1)c1c(O)c2c(n(Cc3ccccc3)c1=O)CCCC2	i	.
CCCCCn1c(=O)c(C(=O)NCCc2ccccc2)c(O)c2ccccc21	i	.
CCCCn1c(C)c(C(=O)O)c2cc(OC)c3ccccc3c21	i	.
SMILES	KCNQ2 inh	KCNQ2 pot
CCOC(=O)C1(c2ccccc2)CCN(CCC(C#N)(c2ccccc2)c2ccccc2)CC1	-6.85*	-6.85
Nc1ccccc1-[n+]1c(-c2ccccc2)cc(-c2ccccc2)cc1-c1ccccc1	-6.47*	-6.47
CN1C(=O)NC(=O)[C@]2(Cc3ccccc3N3CCN(c4ccccc4)CC32)C1=O (stereo not given in full)	i	.
Clc1cnc(Oc2ccc(Oc3ncc(Cl)cc3Cl)cc2)c(Cl)c1	-5.59*	-5.59
Clc1ccc(CSC(Cn2ccnc2)c2ccc(Cl)cc2Cl)cc1 (stereo not given)	i	.
O=C(Nc1cccnc1)c1c(O)c2c(n(Cc3ccccc3)c1=O)CCCC2	-5.82*	-5.82
O=C(CN1CCCC1)Nc1ccc(Cl)cc1C(=O)c1ccccc1	i	1.12
O=c1c2ccccc2nc(-c2ccccc2Cl)n1-c1cccc(O)c1	i	.
COc1cc(/C=C/[N+](=O)[O-])ccc1OC(=O)c1cccnc1	i	.
C=CCSc1nc2c(c(-c3ccsc3)c1C#N)CN(C)CC2	i	0.21
O=P(NC(c1ccccc1)c1ccccc1)(Oc1ccccc1)Oc1ccccc1	-5.86*	-5.86
CCCCn1c(=O)c(C(=O)NCc2ccccc2OC)c(O)c2ccccc21	-6.22*	-6.22
c1ccc(-c2ccc(-c3n(-c4ccccn4)c4ccccc4[n+]3-c3ccccn3)cc2)cc1	-7.71*	-7.71
CCOC(=O)c1c(NC(=O)C(c2ccccc2)c2ccccc2)sc2c1C1CCN2CC1	-7.24*	-7.24
CN1C(=O)C(=Cc2coc3ccccc3c2=O)C(=O)N(C)C1=O	i	.
Clc1ccc(CO/N=C(\Cn2ccnc2)c2ccc(Cl)cc2Cl)c(Cl)c1	-6.05*	-6.05
COc1ccc(-n2c(/C=C/c3ccc(O)c(OC)c3)nc3ccccc3c2=O)cc1	i	.
CC[n+]1c(/C=C/C=C/c2ccc(N(C)C)cc2)sc2ccccc21	-7.89*	-7.89
CCOc1cc2c(cc1OCC)-n1cccc1C(c1ccccc1F)NC2 (stereo not given)	i	.
CC(=NCc1ccco1)c1c(O)n(-c2ccc(C)cc2)c(=O)[nH]c1=O	i	1.83
CCCCn1c(O)c(C(C)=Nc2ccc(C(=O)O)cc2)c(=O)[nH]c1=O	i	5.62*
CCC(C(=O)N1CCC2(CC1)OCCO2)n1c2ccccc2c2nc(=O)cc(C)n21 (stereo not given)	i	0.3
O=C(NCCCN1CCOCC1)C(Cl)(Cl)Cl	i	0.7
